Inconclusive results are not listed. A number with no mark means an inactive call. Active and inactive are the calls of the source. The call rests on the fitted dose curve; in most records, active means well fitted cell-killing curve with a large enough effect; inconclusive means small, poorly fitted or top-dose-only effect, or effect the other way; inactive means no such curve, though single readings can be large or run the other way.
Test: Quantitative High-Throughput drug screen in 47 multiple myeloma cell lines against the NCATS MIPE library collection: INA6_PLB cell viability assay (AID 1918965; further: nearly all actives have a fitted effect of over 55% in size)
Details: INA6 myeloma viability, CellTiter-Glo ATP luminescence, 48 h; series mostly up to 45.8 µM; viability (% of control): at the top concentration
How it was run: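 CellTiter-Glo ATP luminescence gave viability after 48 h compound treatment at 37C of 500 multiple myeloma cells per well. Normalisation used DMSO-only wells as 100% and media-only wells as 0% viability; primary qHTS of approved and investigational drugs.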
Potency means the concentration at half of the fitted maximal effect.

**Q.** For Cc1cc(CS(=O)(=O)c2ccccc2)cc(OCc2ccc(CN3CCC[C@H]3CO)cc2)c1, which Potency is on record?
**A.** 18.7 µM (active)

**Q.** Which Potency does the source give for Cc1cccc(Nc2nc(N[C@@H]3CCCC[C@H]3N)ncc2C(N)=O)c1 here?
**A.** 1.48 µM (active)

**Q.** With C=C1[C@H](n2cnc3c(=O)[nH]c(N)nc32)C[C@H](O)[C@H]1CO as the molecule, how does the Potency read?
**A.** 11.8 µM (active)

**Q.** Which “viability (% of control)” value does the source give for C[C@]12CC[C@@H]3c4ccc(O)cc4CC[C@H]3[C@H]1[C@@H](O)[C@@H](O)[C@H]2O here?
**A.** 156%

**Q.** For FC(F)(F)c1ccc(C=Cc2nc(COc3ccc(CCCCn4ccnn4)cc3)co2)cc1, which Potency is on record?
**A.** 0.0132 µM (active)

**Q.** For CC[C@H](C)n1cc(C)c2c(C(=O)NCc3c(C)cc(C)[nH]c3=O)cc(-c3ccc(N4CCNCC4)nc3)cc21, which Potency is on record?
**A.** 18.7 µM (active)

**Q.** With O=C1Nc2ccc(I)cc2C1=Cc1cc(Br)c(O)c(Br)c1 as the molecule, how does the Potency read?
**A.** 2.96 µM (active)

**Q.** For Cc1nc(NC(=O)N2CCC[C@@H]2C(N)=O)sc1-c1csc(C(C)(C)C)n1, which Potency is on record?
**A.** 16.6 µM (active)

**Q.** For CCOC(=O)[C@H]1O[C@H]1C(=O)N[C@@H](CC(C)C)C(=O)NCCC(C)C, which “viability (% of control)” value is on record?
**A.** 131%

**Q.** Which Potency does the source give for OC(c1cc(C(F)(F)F)nc2c(C(F)(F)F)cccc12)C1CCCCN1 (centres undefined) here?
**A.** 23.5 µM (active)

**Q.** With CC(=O)N1CCN(c2ccc(OCc3nn(C)c(C)c3-c3cccc4c(CCCOc5cc(C)c(Cl)c(C)c5)c(C(=O)O)n(Cc5cccnc5)c34)cc2)CC1 as the molecule, how does the Potency read?
**A.** 1.66 µM (active)

**Q.** For CN1CC(=O)NC1=NC(=O)Nc1cccc(Cl)c1, which Potency is on record?
**A.** 14.8 µM (active)

**Q.** With CC1=C(CC(=O)O)c2cc(F)ccc2C1=Cc1ccc(S(C)=O)cc1 (centres undefined) as the molecule, how does the Potency read?
**A.** 18.7 µM (active)

**Q.** With COc1cc2c(cc1OC)CC(=O)N(CCCN(C)C[C@H]1Cc3cc(OC)c(OC)cc31)CC2 as the molecule, how does the “viability (% of control)” value read?
**A.** 160%

**Q.** Which Potency does the source give for Oc1cc(O)cc(C=Cc2ccc(O)c(O)c2)c1 here?
**A.** 2.96 µM (active)

**Q.** With CC(C)n1c(C=C[C@H](O)C[C@H](O)CC(=O)O)c(-c2ccc(F)cc2)c2ccccc21 as the molecule, how does the Potency read?
**A.** 10.5 µM (active)

**Q.** With CSc1cccc(Nc2ncc3cc(-c4c(Cl)cccc4Cl)c(=O)n(C)c3n2)c1 as the molecule, how does the Potency read?
**A.** 0.059 µM (active)

**Q.** Which Potency does the source give for O=C(NC[C@H](O)CO)c1ccncc1Nc1ccc(I)cc1F here?
**A.** 5.9 µM (active)

**Q.** For Cc1ccc(NC(=O)Nc2cc(C(F)(F)F)ccc2F)cc1Nc1ccc2c(c1)NC(=O)C2=Cc1ccc[nH]1, which Potency is on record?
**A.** 4.18 µM (active)

**Q.** Which “viability (% of control)” value does the source give for CN1[C@H]2CC[C@H]1CC(OC(=O)c1c[nH]c3ccccc13)C2 (some centres undefined) here?
**A.** 138%

**Q.** Which Potency does the source give for Cc1c(-c2cccc3c(CCCOc4cccc5ccccc45)c(C(=O)O)n(Cc4cccnc4)c23)c(COc2ccc(N3CCN([S+](=O)([O-])N(C)C)CC3)cc2)nn1C here?
**A.** 16.6 µM (active)

**Q.** Which Potency does the source give for C[C@@H]1CC=CC=CC=CC=C[C@@H](O[C@@H]2O[C@H](C)[C@@H](O)[C@H](N)[C@H]2O)C[C@@H]2O[C@](O)(C[C@@H](O)C[C@@H]3O[C@@H]3C=CC(=O)O1)C[C@H](O)[C@@H]2C(=O)O here?
**A.** 18.7 µM (active)

**Q.** Which Potency does the source give for CC(C)c1c(C(=O)Nc2ccccc2)c(-c2ccccc2)c(-c2ccc(F)cc2)n1CC[C@H](O)C[C@@H](O)CC(=O)O here?
**A.** 8.33 µM (active)

**Q.** With N#Cc1c(N(CC(=O)O)CC(=O)O)sc(C(=O)O)c1CC(=O)O as the molecule, how does the Potency read?
**A.** 14.8 µM (active)

**Q.** Which Potency does the source give for COc1nccc(-c2c(-c3ccc(F)cc3)ncn2C2CCC(O)CC2)n1 (centres undefined) here?
**A.** 13.2 µM (active)

Test: Quantitative High-Throughput drug screen in 47 multiple myeloma cell lines against the NCATS MIPE library collection: JJN3_DSMZ cell viability assay (AID 1918966; further: nearly all actives have a fitted effect of over 50% in size)
Details: JJN3 myeloma cells viability, CellTiter-Glo ATP, 48 h; series mostly up to 45.8 µM; viability, % of DMSO: at the top concentration
How it was run: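 Relative luminescence from CellTiter-Glo served as the viability signal, referenced to DMSO-treated (100%) and cell-free medium (0%) controls. Treatment lasted 48 hours at 37C with 500 cells per well.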

**Q.** With COc1cc(C=CC(=O)O)ccc1O as the molecule, how does the “viability, % of DMSO” value read?
**A.** 111%

**Q.** Which “viability, % of DMSO” value does the source give for C=C1[C@H](n2cnc3c(=O)[nH]c(N)nc32)C[C@H](O)[C@H]1CO here?
**A.** 104%

**Q.** With FC(F)(F)c1ccc(C=Cc2nc(COc3ccc(CCCCn4ccnn4)cc3)co2)cc1 as the molecule, how does the “viability, % of DMSO” value read?
**A.** 122%

**Q.** For Cc1nc(NC(=O)N2CCC[C@@H]2C(N)=O)sc1-c1csc(C(C)(C)C)n1, which Potency is on record?
**A.** 6.62 µM (active)

**Q.** For CN1CC(=O)NC1=NC(=O)Nc1cccc(Cl)c1, which Potency is on record?
**A.** 8.33 µM (active)

**Q.** For CC1=C(CC(=O)O)c2cc(F)ccc2C1=Cc1ccc(S(C)=O)cc1 (centres undefined), which Potency is on record?
**A.** 10.5 µM (active)

**Q.** With Oc1cc(O)cc(C=Cc2ccc(O)c(O)c2)c1 as the molecule, how does the Potency read?
**A.** 16.6 µM (active)

**Q.** Which “viability, % of DMSO” value does the source give for CC(C)n1c(C=C[C@H](O)C[C@H](O)CC(=O)O)c(-c2ccc(F)cc2)c2ccccc21 here?
**A.** 124%

**Q.** With Cc1ccc(NC(=O)Nc2cc(C(F)(F)F)ccc2F)cc1Nc1ccc2c(c1)NC(=O)C2=Cc1ccc[nH]1 as the molecule, how does the Potency read?
**A.** 23.5 µM (active)

**Q.** With CO[C@H]1C=CO[C@@]2(C)Oc3c(C)c(O)c4c(O)c(c(C=NN5CCN(C)CC5)c(O)c4c3C2=O)NC(=O)C(C)=CC=C[C@H](C)[C@H](O)[C@@H](C)[C@@H](O)[C@@H](C)[C@H](OC(C)=O)[C@H]1C as the molecule, how does the Potency read?
**A.** 1.19 µM (active)

**Q.** With CCC(=C(CC)c1ccc(O)cc1)c1ccc(O)cc1 as the molecule, how does the Potency read?
**A.** 9.35 µM (active)

**Q.** Which Potency does the source give for Cc1c(-c2cccc3c(CCCOc4cccc5ccccc45)c(C(=O)O)n(Cc4cccnc4)c23)c(COc2ccc(N3CCN([S+](=O)([O-])N(C)C)CC3)cc2)nn1C here?
**A.** 23.5 µM (active)

**Q.** For O=C(O)Cc1cccc(OCCCN(Cc2cccc(C(F)(F)F)c2Cl)CC(c2ccccc2)c2ccccc2)c1, which Potency is on record?
**A.** 5.26 µM (active)

**Q.** With CC1(COc2ccc3c(c2)ncn3-c2ccc3cccc(N4CCC(N)CC4)c3n2)COC1 as the molecule, how does the Potency read?
**A.** 0.418 µM (active)
